Only some compounds are listed: those with a hit (about 5.3% of all), similar ones and a draw of the others.
HCV inhibitor: inhibitors of hepatitis C virus infection. Huh7.5.1 HCVcc-Cre infection, luciferase reporter, 44 h. Potency, µM (doses to about 41.8 µM), for the others: top-dose activity change, negative = inhibition, usual class: inhibitors. hit rate 3.4% among 340,000; active means well fitted inhibition curve with a large enough effect; inconclusive means small, poorly fitted or top-dose-only effect, or another doubt; inactive means no such curve, though single readings can be large or run the other way
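Infectious HCVcc-Cre (~0.5 moi) was added to cells just after compound, with cells seeded 4 h earlier at 1,000 per well. Luciferase activity after 44 h culture reported infection; substrate was incubated 15 min at room temperature before reading.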
Vaccinia mCherry: vaccinia inhibition (mCherry reporter) | Vaccinia virus mCherry reporter infection, fluorescence | Potency, µM (doses to about 36.5 µM), for the others: top-dose activity change, negative = inhibition, actives largely listed as inhibitors | hit rate 0.63% among 310,000; calls by dose curve; tested in A549 cells; further: nearly all actives have a fitted effect of over 35% in size
Marburg entry inh: inhibitors of Marburg virus binding or cell entry; Marburg virus pseudotyped entry inhibition, cell reporter; Potency, µM (series often up to 37.8 µM), without a hit: top-dose activity change, negative = inhibition, usual class: inhibitors; hit rate 1.8% among 300,000; AID 540276; calls by dose curve; tested in HEK293 cells
Lassa entry inh: inhibitors of Lassa virus binding or cell entry; Lassa virus pseudotype entry inhibition, cell reporter; Potency, µM (top dose mostly 37.9 µM), inactives show at the top dose activity change, negative = inhibition, hits mostly inhibitors; hit rate 1.2% among 300,000; calls by dose curve; tested in HEK293 cells; further: nearly all actives have a fitted effect of over 50% in size
VACV Venus inh: vaccinia inhibition (Venus reporter); Potency, µM (series often up to 36.5 µM), for inactives: at the highest dose activity change, negative = inhibition, usual class: inhibitors; hit rate 0.46% among 330,000; AID 720580; Vaccinia virus Venus reporter expression, fluorescence; calls by dose curve; tested in A549 cells; further: nearly all actives have a fitted effect of over 30% in size
FMDV inh: blocks foot and mouth disease virus | FMDV antiviral cell-based qHTS | Potency, µM (doses to about 57.9 µM), without a hit: top-dose activity change, negative = inhibition, hits mostly inhibitors | hit rate 1.2% among 410,000 | AID 1159524; calls by dose curve; tested in HEK293T cells; further: read-out not given here; nearly all actives have a fitted effect of over 45% in size
* hit, by the source's call; i = inactive; ? = inconclusive; . = no result given; [ ] = another dose, or the depositor's remark. On the % scale 0 is the no-effect control and ±100 the full control effect; potency means the concentration at half of the fitted maximal effect.

SMILES	HCV inhibitor	Vaccinia mCherry	Marburg entry inh	Lassa entry inh	VACV Venus inh	FMDV inh
COc1ccc2c(c1)C(=O)[C@@H](O)[C@H](c1ccc(OC)c(Br)c1)O2	-27%[8.37 µM]	4µM*	5%	?	?	21%
COc1cc(NC(=O)CN2Cc3ccccc3C2=O)cc(OC)c1OC	.	-13%	.	-12%[46.1 µM]	-12%	-17%
Cc1cc(C=C2C(=O)NC(=O)NC2=O)c(C)n1-c1cccnc1	6%	-2%	3%[46.1 µM]	-2%	-11%	-1%
Cc1cc(=O)c(C(=O)NCCCc2ccncc2)c2n1-c1ccccc1SC(c1cccs1)C2 (centres undefined)	.	-6%	.	.	-4%	-9%
O=C(NC1CCCCC1)C(c1cccnc1)N(C(=O)CCl)c1ccccc1Cl (centres undefined)	3.2µM*	?	?	?	10µM*	-13%
CCCS(=O)(=O)N1CCN(Cc2ccc(OCc3ccccc3)c(OC)c2)CC1	10µM*	-24%	-29%	-8%	-20%	.
COc1ccc(S(=O)(=O)N2CCc3ccccc32)cc1C(=O)OCc1c(C)noc1C	?	-7%	3.5µM*	18µM*	-21%	-13%
COC(=O)C1=C(C(=O)OC)[C@@H]2Nc3ccccc3[C@@]23C[C@@H](C(=O)OC)N(C(=O)NC2CCCC2)C3=N1	.	.	-4%[14.2 µM]	.	.	.
COc1cc2c(C(=O)N3CCN(c4ccccc4)CC3)c(C)oc2cc1Br	?	?	?	?	?	20µM*
Cc1nc(-c2ccc(C(=O)Nc3ccccc3F)cc2)cs1	?	i	?	?	-16%	8.9µM*
Cc1ccc(C(=O)/C=C/Nc2ccccn2)cc1	?	-6%	?	0.63µM*	-13%	2.5µM*
CCOC(=O)c1c(NC(=O)CSc2nnc(-c3ccccc3)n2CC)sc(C(C)=O)c1C	?	-16%	?	-10%	-14%	?
CCCSCCCNC(=O)C1CCCN(c2nn3cc(-c4ccc(OC)cc4)nc3s2)C1 (centres undefined)	.	?	.	17%[46.1 µM]	-26%	-20%
Cc1ccc2nc(/N=C(\N)NC(=O)NC3CCCCC3)nc(C)c2c1	11µM*	?	5.6µM*	?	?	?
COc1ccc(N(C)S(=O)(=O)c2cccc(C(=O)OCC(=O)c3c(N)n(C)c(=O)n(C)c3=O)c2)cc1	?	-12%	?	?	-17%	22µM*
COc1ccccc1CCNC(=O)c1c(N)[nH]c(C(=O)c2ccccc2)c1-c1ccc(Br)cc1	.	-14%	.	.	-18%	-7%
Oc1ccc(Br)cc1-c1cc(-c2ccco2)[nH]n1	?	.	-19%	-2%	?	5%
CCc1cc(=O)oc2c3c(cc(OCC(=O)NCCCC(=O)O)c12)OC(C)(C)CC3	11%	.	.	.	.	-5%
O=C(O)[C@H]1/C(=C/CO)O[C@@H]2CC(=O)N21	.	i	.	.	-6%	.
CC(=O)CCC(=O)N1CCC(n2c(C3CCCO3)nc3cc(C(F)(F)F)ccc32)CC1 (centres undefined)	.	-7%	.	.	-29%	-9%
Cc1ccccc1NC(=O)c1ccc(N(Cc2ccccc2)S(C)(=O)=O)cc1	.	1%	.	-21%[46.1 µM]	-7%	-2%
CCCC(=O)Nc1nc(C)c(-c2csc(Nc3ccccc3OC)n2)s1	?	?	.	.	?	-16%
O=C(Nc1cccc(F)c1)N(Cc1ccc(Cl)cc1)CC(O)C(F)(F)F (centres undefined)	11µM*	?	?	?	?	-29%
COc1cc(-c2nc(-c3cccc(Cl)c3)c(-c3ccccc3)[nH]2)cc(OC)c1OC	.	-25%	?	?	-14%	-17%
Cc1ncc(CO)c(/C=N/NC(=O)c2cc3c(s2)CCCC3)c1O	7.9µM*	.	?	?	.	-6%
SMILES	HCV inhibitor	Vaccinia mCherry	Marburg entry inh	Lassa entry inh	VACV Venus inh	FMDV inh
O=C(Cn1ncc(Cl)c(Cl)c1=O)NC(=O)NC1CCCCC1	0.63µM*	-35%	11µM*	?	?	35µM*
O=C(O)c1ccccc1-c1c2ccc(=O)cc-2oc2cc(O)ccc12	.	.	35µM*	28µM*	.	.
COc1cccc(C(=O)Nc2sc3c(c2C(=O)O)CCCC3)c1	13µM*	?	11µM*	10µM*	?	32%
COc1ccc(/C=C/C(=O)c2ccc3ccccc3c2O)cc1CN1CCOCC1	-20%	-10%	2%	19%	0%	?
COc1cc(=O)n2c(c1C(=O)NCc1ccco1)CCN(Cc1cccc(C)n1)CC2	.	-10%	.	.	1%	-3%
CCC1CCCCN1C(=O)c1cc(COc2ccc(-n3cncn3)cc2)on1 (centres undefined)	32µM*	-3%	-17%	-15%	-20%	?
Cc1ccc(C(=O)Nc2ncc(C)s2)s1	4%	-16%	2.8µM*	5µM*	-15%	-10%
CCOc1ccccc1NC(=O)Nc1ccc2c(c1)CCC2	13µM*	.	.	.	.	18%
Cn1c2c(c(=O)n(C)c1=O)[C@@](NC(=O)C(C)(C)C)(C(F)(F)F)C(=O)N2	.	.	-3%	.	.	.
O=C(CSc1nnc(-c2ccccc2Br)o1)N1CCN(C(=O)c2ccco2)CC1	6%	13µM*	-3%	2%	?	.
CN(C)C(=O)CCc1ccc2c3c([nH]c2c1)[C@]1(C)[C@@H](C(=O)N2CCCCC2)C[C@H](CC(=O)NCc2cccc(C(F)(F)F)c2)C(=O)N1CC3	?	-29%	.	.	-25%	-22%
COc1ccc(CCNC(=O)c2ccc(N(C)S(=O)(=O)c3ccc(C)cc3)cc2)cc1OC	10µM*	.	.	.	.	?
CCCCCCc1ccc(N2C[C@H](Cc3ccccc3)[C@@H](CC(=O)NCc3ccc(OC)cc3)C2=O)cc1	2.8µM*	?	.	.	?	-16%
O=C(N/N=C/c1ccc([N+](=O)[O-])s1)c1ccccc1Br	11µM*	?	?	?	11µM*	.
CCN1CCN(c2cc(C)c3cc(NC(=S)NCCCOC)ccc3n2)CC1	-23%	.	.	.	.	-7%
COc1ccc(C(=O)COC(=O)c2cc([N+](=O)[O-])ccc2N2CCOCC2)c(OC)c1	1µM*	-19%	2.2µM*	-11%	-13%	-19%
CCCCc1c(-c2ccc(OC)c(OC)c2)ncn1CCc1ccccc1OC	.	?	.	.	-17%	?
COc1ccc(C2C=C(c3ccccc3)Nc3nc(NC(=O)/C=C/c4ccccc4OC)nn32)cc1 (centres undefined)	.	-6%	13%[46.1 µM]	-5%[46.1 µM]	-5%	-19%
CC(C)c1ccccc1-n1c(SCc2cc(=O)oc3ccc4ccccc4c23)nnc1-c1cccnc1	?	-24%	?	?	-17%	14µM*

Bioassay records as filed in PubChem.
